Compound activity (PubChem BioAssay)
A selection: hits, their analogues and other compounds. The true share with any hit is near 3.4%.
PAFAH2 FP inh: PAFAH2 (human) inhibition | recombinant PAFAH2, FP-rhodamine activity probe, fluorescence polarization | actives 0.99% (n = 340,000) | inhibition, % at 3.39 µM | AID 492956;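 active means inhibition above the mean over all tested compounds plus 3 SD, cut at about 30% in these data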;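 further: inhibitors block probe labeling of enzyme so polarization drops; 0% = enzyme with DMSO and 100% = wells lacking PAFAH2 protein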
PAFAH1B2 FP inh: inhibitors of human PAFAH1B2. recombinant PAFAH1B2, FP-rhodamine activity probe, fluorescence polarization. inhibition, % at 3.39 µM. actives 1.2% (n = 340,000);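 active means inhibition above the mean of all tested compounds plus 3 SD, cut at about 24% in these data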;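 further: 0% = enzyme with DMSO and 100% = wells lacking PAFAH1B2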
PP5 primary: inhibitors of human protein phosphatase 5 (PP5) | purified PP5c, OMFP substrate fluorescence | P53041 | inhibition, % at 6.7 µM | actives 0.18% (n = 320,000);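 active means inhibition above the campaign's mean inhibition across all tested compounds plus 3 SD, cut at about 9.5% in these data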;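 further: 0% = DMSO only and 100% = 100 µM cantharidin control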
Target sequence (P53041 whole entry, looked up): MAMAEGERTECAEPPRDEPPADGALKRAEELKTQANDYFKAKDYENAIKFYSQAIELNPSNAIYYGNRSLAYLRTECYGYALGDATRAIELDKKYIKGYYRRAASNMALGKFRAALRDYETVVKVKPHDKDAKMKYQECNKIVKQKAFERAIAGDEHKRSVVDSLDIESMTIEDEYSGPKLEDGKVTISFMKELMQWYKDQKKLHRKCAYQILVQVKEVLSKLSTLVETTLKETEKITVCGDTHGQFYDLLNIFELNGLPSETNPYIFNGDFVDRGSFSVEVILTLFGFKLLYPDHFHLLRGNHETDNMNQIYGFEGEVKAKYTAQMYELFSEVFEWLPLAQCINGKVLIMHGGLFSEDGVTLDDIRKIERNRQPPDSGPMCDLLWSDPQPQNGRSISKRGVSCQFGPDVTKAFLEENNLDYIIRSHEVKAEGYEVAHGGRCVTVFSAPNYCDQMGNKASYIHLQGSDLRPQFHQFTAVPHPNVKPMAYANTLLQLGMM
pPAFAH inh: pPAFAH (human) enzyme inhibition; Q13093; recombinant pPAFAH, FP-rhodamine probe fluorescence polarization; inhibition, % at 3.39 µM; actives 1.5% (n = 330,000);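 active means inhibition above the mean inhibition across the screen plus 3 SD, cut at about 25% in these data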;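 further: inhibitors block binding of the rhodamine activity-based probe so polarization drops; 0% = enzyme with DMSO and 100% = wells lacking pPAFAH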
PP1 inh: counter-screen for PP5 inhibitors: inhibitors of human PP1-alpha. purified PP1alpha, OMFP fluorescence. actives 0.9% (n = 320,000). inhibition, % at 6.7 µM. P62136;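 active means inhibition above the mean inhibition of all tested compounds plus 3 SD, computed separately for each screening campaign, cut at about 15% in these data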
PAFAH1B3 FP inh: inhibitors of human PAFAH1B3; inhibition, % at 3.39 µM; AID 492972; actives 0.28% (n = 340,000); recombinant PAFAH1B3, FP-rhodamine probe, fluorescence polarization;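 active means inhibition above the screen-wide average of all tested compounds plus 3 SD, cut at about 25% in these data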;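 further: 0% = enzyme with DMSO only and 100% = wells lacking PAFAH1B3 protein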
PP1 inh confirm: human PP1 phosphatase inhibition, confirmation; inhibition, % at 6.7 µM; actives 52% (n = 1,900); shares compounds with PP1 inh; purified PP1alpha, OMFP substrate fluorescence;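 active means mean PP1 inhibition above a set limit taken from the earlier primary screen, cut at about 15% in these data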
PP5 inh counter: inhibits human PP5 phosphatase in PP1 counter-screen. shares compounds with PP1 inh. purified PP5c, OMFP fluorescence. inhibition, % at 6.7 µM. actives 4% (n = 1,900). AID 2360;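 active means mean PP5 inhibition over triplicate wells above about 9.5% taken from the earlier PP1 screen, limit read from the data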
Active calls of the source: *.

Screening CCOC(=O)C1=C(C)N(CCCC(=O)O)C(=O)NC1c1ccc(OC)cc1 (stereo not drawn) returned PAFAH2 FP inh -0.1, PAFAH1B2 FP inh 2.6, PP5 primary 0.3, pPAFAH inh -2.1, PP1 inh -3.9 and PAFAH1B3 FP inh 7.2.
Screening COc1ccc(C(=O)Cc2ccc(OC)c(OC)c2)cc1 returned PAFAH2 FP inh -6.7, PAFAH1B2 FP inh 2.3, PP5 primary -0.8, pPAFAH inh 1.1, PP1 inh -3.7 and PAFAH1B3 FP inh 5.6.
`COC(=O)c1sc(N2C(=O)C(O)=C(C(=O)c3ccc(C)o3)C2c2ccc([N+](=O)[O-])cc2)nc1C` (stereo not drawn) gave PAFAH2 FP inh 6.8, PAFAH1B2 FP inh 12.7, PP5 primary 1.5, pPAFAH inh 18.0, PP1 inh 43.2*, PAFAH1B3 FP inh 8.5, PP1 inh confirm 29.4* and PP5 inh counter -1.1.
CCCCN(CCCC)S(=O)(=O)c1ccc(C(=O)Nc2nnc(COC)o2)cc1 was read as PAFAH2 FP inh -7.0, PAFAH1B2 FP inh 8.8, PP5 primary 0.4, pPAFAH inh 7.3, PP1 inh 23.4*, PAFAH1B3 FP inh 3.3, PP1 inh confirm 15.8* and PP5 inh counter -2.3.
Screening O=C(O)C1C2CCC(O2)C1C(=O)Nc1cnn(Cc2ccccc2)c1 (stereo not drawn) returned PAFAH2 FP inh 5.1, PAFAH1B2 FP inh 0.3, PP5 primary 40.8*, pPAFAH inh 3.9, PP1 inh 24.1*, PAFAH1B3 FP inh 10.5, PP1 inh confirm 6.7 and PP5 inh counter 17.9*.
O=C(CSc1nc2ccc(NC(=O)CSc3nnnn3-c3ccccc3)cc2s1)Nc1ccccc1 was read as PAFAH2 FP inh -18.9, PAFAH1B2 FP inh -12.6, PP5 primary 2.9, pPAFAH inh -11.3, PP1 inh 20.3*, PAFAH1B3 FP inh -24.0, PP1 inh confirm 25.8* and PP5 inh counter -2.0.
For SC(COCc1ccccc1)CN1CCN(Cc2ccc3c(c2)OCO3)CC1 (stereo not drawn) the results were PAFAH2 FP inh -5.9, PAFAH1B2 FP inh -4.3, PP5 primary 0.3, pPAFAH inh -0.2, PP1 inh 25.3*, PAFAH1B3 FP inh 4.8, PP1 inh confirm 1.8 and PP5 inh counter -3.8.
`O=C(COC(=O)CC(c1ccccc1)c1ccccc1)Nc1ccc(F)c(F)c1` gave PP5 primary 3.3, pPAFAH inh 11.4 and PP1 inh 0.9.
COc1cccc(/C=C/C(=O)OCC(=O)Nc2nnc(-c3ccccc3)o2)c1 was read as PAFAH2 FP inh 4.1, PAFAH1B2 FP inh -0.7, PP5 primary -2.3, pPAFAH inh -1.6, PP1 inh 38.0*, PAFAH1B3 FP inh 13.0, PP1 inh confirm 25.3* and PP5 inh counter -0.9.
Screening O=S(=O)(Nc1ccc(O)c(NS(=O)(=O)c2ccccc2)c1)c1ccccc1 returned PAFAH2 FP inh 17.0, PAFAH1B2 FP inh 12.8, PP5 primary 2.1, pPAFAH inh 16.4, PP1 inh -0.7 and PAFAH1B3 FP inh 15.6.
Screening CCCCC[C@@H]1C=C(C(=O)O)[C@H](c2cccc(C)c2)N1S(=O)(=O)c1ccc(C)cc1 returned PAFAH2 FP inh 11.4, PAFAH1B2 FP inh 4.6, pPAFAH inh 1.5 and PAFAH1B3 FP inh 5.2.
For COc1ccc(/C=C/C(=O)OCC(=O)Nc2cc(C(N)=O)cc(C(N)=O)c2)cc1 the results were PAFAH2 FP inh -3.5, PAFAH1B2 FP inh -4.2, PP5 primary 5.2, pPAFAH inh -0.6, PP1 inh -0.4 and PAFAH1B3 FP inh 6.4.
Screening Cn1nnc(NC(=O)/C=C/c2ccco2)n1 returned PP5 primary -3.3, pPAFAH inh 2.9 and PP1 inh -2.4.
CCCCN(C)S(=O)(=O)c1ccc(C(=O)Nc2nnc(CSC)o2)cc1 was read as PAFAH2 FP inh 6.4, PAFAH1B2 FP inh 8.9, PP5 primary 0.7, pPAFAH inh 4.4, PP1 inh 23.7*, PAFAH1B3 FP inh 1.4, PP1 inh confirm 23.0* and PP5 inh counter -1.7.
